Results taken from the supplement of paper PMC11732987, “Enantioselective OTUD7B fragment discovery through chemoproteomics screening and high-throughput optimisation” (Communications Chemistry, 2025).

Experiments:
Assay in all cases: log2 ratio of Biotin-Ahx-Ub-VS probe labelling (fragment/DMSO); higher = less target engagement (more negative = stronger competition), active = hit call of the paper (q ≤ 0.05, log2 ratio ≤ -1)
Conditions in all cases: compound concentration: 200 uM; treatment time: 3 h
OTUD6B = biological target: T1, OTUD6B (UniProt Q8N6M0)
T1 sequence (whole entry): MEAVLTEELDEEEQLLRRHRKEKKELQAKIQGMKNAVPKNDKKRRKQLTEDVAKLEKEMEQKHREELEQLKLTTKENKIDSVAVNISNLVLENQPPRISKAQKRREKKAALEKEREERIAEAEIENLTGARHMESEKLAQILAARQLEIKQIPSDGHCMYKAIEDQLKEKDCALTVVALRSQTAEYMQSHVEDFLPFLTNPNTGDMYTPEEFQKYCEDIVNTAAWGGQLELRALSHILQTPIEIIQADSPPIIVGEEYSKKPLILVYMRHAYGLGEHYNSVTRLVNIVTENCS
In short: (§1)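 Fragment (200 µM) or vehicle was incubated for 3 h with triplicate HEK293T lysate samples of 495 µg, which were then treated with Biotin-Ahx-Ub-VS at 0.5 µM final for 1 h. Labelled DUBs were enriched on NeutrAvidin, digested with LysC and trypsin, and analysed by diaPASEF LC-MS/MS. Values are average log2 fragment/vehicle ratios from an unpaired t-test on global-median-normalised Spectronaut label-free quantities, using proteins with ≥2 unique peptides.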

OTUD7B = biological target: T2, OTUD7B (UniProt Q6GQQ9)
T2 sequence (whole entry): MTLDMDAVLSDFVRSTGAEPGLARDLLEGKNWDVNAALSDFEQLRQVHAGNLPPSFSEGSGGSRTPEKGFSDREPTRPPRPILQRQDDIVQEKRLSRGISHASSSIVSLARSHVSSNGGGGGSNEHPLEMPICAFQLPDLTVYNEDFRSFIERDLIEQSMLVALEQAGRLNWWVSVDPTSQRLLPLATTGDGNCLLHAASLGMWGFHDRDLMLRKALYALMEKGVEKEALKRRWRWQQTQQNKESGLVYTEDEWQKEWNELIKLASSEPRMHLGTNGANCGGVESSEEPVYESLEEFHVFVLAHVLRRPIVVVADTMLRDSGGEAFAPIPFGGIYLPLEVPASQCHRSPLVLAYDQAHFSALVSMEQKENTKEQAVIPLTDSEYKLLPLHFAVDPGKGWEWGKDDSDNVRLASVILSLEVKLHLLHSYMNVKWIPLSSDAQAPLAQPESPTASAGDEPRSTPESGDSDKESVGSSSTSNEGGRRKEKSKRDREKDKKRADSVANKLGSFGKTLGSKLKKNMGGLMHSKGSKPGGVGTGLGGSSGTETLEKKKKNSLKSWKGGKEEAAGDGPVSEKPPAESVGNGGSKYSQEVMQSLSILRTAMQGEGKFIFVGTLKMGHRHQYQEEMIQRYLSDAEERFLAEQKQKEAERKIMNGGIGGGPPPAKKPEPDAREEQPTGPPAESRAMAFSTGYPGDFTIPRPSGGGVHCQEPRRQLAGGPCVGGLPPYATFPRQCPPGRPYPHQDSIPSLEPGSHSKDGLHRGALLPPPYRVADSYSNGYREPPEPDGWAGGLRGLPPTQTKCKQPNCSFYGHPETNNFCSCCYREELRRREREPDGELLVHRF
In short: as §1

PRPF8 = PRPF8 (UniProt Q6P2Q9)
In short: as §1

PSMD7 = biological target: T3, PSMD7 (UniProt P51665)
T3 sequence (whole entry): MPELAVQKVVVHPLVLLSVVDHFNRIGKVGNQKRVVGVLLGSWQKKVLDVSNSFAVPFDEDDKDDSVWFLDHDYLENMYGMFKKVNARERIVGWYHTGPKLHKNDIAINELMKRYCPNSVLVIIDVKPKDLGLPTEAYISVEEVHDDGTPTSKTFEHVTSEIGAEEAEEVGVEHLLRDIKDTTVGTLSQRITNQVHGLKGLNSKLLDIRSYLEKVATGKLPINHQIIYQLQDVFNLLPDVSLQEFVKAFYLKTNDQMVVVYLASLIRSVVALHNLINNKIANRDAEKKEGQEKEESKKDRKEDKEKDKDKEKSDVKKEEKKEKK
In short: as §1

UCHL1 = UCHL1 (UniProt P09936)
In short: as §1

UCHL3 = biological target: T4, UCHL3 (UniProt P15374)
T4 sequence (whole entry): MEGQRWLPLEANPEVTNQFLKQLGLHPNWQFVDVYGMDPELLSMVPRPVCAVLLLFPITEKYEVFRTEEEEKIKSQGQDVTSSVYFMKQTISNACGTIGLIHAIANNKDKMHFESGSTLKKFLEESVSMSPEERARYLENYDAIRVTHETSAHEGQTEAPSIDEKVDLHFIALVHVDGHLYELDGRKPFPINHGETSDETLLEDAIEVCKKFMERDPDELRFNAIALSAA
In short: as §1

UCHL5 = biological target: T5, UCHL5 (UniProt Q9Y5K5)
T5 sequence (whole entry): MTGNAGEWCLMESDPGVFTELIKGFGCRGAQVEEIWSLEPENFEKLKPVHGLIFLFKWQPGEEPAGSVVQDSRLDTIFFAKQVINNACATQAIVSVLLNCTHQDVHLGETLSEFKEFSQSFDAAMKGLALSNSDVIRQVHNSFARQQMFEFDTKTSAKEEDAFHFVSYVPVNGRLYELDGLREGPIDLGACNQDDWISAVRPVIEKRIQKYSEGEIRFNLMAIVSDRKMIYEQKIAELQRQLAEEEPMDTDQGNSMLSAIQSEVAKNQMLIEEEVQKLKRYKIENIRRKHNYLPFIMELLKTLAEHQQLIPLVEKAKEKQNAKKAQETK
In short: as §1

USP10 = USP10 (UniProt Q14694)
In short: as §1

USP15 = biological target: T6, USP15 (UniProt Q9Y4E8)
T6 sequence (whole entry): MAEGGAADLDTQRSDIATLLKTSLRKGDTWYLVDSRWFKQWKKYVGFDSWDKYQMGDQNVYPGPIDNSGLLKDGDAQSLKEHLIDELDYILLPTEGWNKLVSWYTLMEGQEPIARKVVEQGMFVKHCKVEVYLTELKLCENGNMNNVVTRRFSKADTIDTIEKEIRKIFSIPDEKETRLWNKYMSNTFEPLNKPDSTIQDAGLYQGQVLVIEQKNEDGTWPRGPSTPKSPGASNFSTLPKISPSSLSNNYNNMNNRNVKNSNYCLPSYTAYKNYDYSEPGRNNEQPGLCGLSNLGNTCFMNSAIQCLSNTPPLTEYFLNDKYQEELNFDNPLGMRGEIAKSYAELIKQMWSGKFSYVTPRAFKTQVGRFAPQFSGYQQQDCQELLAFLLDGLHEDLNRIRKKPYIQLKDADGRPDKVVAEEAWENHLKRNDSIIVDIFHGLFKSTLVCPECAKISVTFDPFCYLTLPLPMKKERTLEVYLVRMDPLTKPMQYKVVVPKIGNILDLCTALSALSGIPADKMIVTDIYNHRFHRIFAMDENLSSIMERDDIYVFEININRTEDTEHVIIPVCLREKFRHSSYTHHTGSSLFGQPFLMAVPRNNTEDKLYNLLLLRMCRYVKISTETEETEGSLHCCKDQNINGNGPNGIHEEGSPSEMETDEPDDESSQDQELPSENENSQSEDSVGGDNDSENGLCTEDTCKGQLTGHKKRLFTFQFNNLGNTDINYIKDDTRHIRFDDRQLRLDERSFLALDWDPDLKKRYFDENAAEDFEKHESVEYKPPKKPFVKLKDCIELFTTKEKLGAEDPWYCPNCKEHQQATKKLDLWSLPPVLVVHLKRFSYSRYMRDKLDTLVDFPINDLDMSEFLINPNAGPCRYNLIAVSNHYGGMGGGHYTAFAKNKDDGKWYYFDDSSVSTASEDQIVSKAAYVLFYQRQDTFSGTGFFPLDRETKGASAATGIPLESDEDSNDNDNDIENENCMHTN
In short: as §1

USP16 = USP16 (UniProt Q9Y5T5)
In short: as §1

Measured: log2 ratio of Biotin-Ahx-Ub-VS probe labelling

Sequence of UCHL1 (P09936 whole entry, looked up): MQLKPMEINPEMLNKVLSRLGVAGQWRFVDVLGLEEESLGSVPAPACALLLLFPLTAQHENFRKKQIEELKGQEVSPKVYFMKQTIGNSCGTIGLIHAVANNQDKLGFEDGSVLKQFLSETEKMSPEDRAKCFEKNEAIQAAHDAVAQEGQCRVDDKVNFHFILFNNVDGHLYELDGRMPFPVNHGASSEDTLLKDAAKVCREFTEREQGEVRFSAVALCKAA
Sequence of USP16 (Q9Y5T5 whole entry, looked up): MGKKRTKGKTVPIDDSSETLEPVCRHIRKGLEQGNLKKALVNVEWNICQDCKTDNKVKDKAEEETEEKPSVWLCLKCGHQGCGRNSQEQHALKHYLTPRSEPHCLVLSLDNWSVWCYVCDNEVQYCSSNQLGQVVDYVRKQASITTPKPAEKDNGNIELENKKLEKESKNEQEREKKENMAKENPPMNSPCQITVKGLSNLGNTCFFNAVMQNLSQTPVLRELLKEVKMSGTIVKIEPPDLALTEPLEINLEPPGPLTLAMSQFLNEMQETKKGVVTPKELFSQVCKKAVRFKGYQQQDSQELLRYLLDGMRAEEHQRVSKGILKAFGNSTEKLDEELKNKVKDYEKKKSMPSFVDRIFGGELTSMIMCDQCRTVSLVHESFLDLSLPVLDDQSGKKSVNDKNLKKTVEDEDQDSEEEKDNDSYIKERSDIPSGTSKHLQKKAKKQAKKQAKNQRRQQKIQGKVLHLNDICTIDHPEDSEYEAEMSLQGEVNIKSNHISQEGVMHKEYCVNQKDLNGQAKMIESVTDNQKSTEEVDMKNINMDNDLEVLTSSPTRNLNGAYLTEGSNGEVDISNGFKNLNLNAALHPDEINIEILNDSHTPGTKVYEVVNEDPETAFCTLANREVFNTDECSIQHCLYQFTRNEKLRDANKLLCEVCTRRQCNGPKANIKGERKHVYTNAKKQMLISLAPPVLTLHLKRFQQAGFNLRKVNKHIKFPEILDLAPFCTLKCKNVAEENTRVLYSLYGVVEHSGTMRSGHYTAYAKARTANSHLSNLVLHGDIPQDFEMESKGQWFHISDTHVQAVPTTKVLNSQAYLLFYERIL
Sequence of USP10 (Q14694 whole entry): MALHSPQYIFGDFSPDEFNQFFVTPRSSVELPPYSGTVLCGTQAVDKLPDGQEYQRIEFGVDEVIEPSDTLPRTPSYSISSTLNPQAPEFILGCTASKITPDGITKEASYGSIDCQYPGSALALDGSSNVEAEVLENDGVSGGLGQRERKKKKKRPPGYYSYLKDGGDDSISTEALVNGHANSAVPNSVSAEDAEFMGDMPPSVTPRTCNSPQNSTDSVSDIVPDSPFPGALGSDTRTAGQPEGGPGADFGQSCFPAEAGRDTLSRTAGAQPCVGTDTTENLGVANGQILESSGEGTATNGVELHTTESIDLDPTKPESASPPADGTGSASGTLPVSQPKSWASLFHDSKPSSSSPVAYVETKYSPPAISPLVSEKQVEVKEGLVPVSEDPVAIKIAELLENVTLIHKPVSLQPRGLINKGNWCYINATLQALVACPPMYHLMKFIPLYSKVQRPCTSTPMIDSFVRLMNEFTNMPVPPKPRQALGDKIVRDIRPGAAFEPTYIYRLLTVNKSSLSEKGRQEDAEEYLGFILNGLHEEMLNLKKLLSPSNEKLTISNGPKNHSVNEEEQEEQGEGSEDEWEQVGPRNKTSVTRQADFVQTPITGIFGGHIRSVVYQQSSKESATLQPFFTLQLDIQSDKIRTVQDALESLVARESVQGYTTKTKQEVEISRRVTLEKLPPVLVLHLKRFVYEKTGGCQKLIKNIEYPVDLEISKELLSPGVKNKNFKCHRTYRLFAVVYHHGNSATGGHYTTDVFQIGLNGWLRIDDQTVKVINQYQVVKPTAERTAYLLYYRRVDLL

O=C(CCl)Nc1ccc(F)cc1Cl
inactive: OTUD6B -0.388 | OTUD7B -0.667 | PRPF8 0.079 | PSMD7 -0.115 | UCHL1 -1.44 | UCHL3 -0.112 | UCHL5 -0.49 | USP10 -0.129 | USP15 0.0309 | USP16 -0.265
